Test results as given in PubChem BioAssay (EPA / NIEHS).
Results filed as inconclusive are left out. Activity calls are given as the source filed them. Rule for the calls, unless noted: active = hit-call score of the fitted dose curve at least 0.9, where 1 is the maximum; inactive = score below 0.9.

What was measured:
[1] = ATG_PBREM_CIS: Attagene CIS-FACTORIAL HepG2 Assay for human Phenobarbital-responsive Enhancer Module (PBREM) (AID 2282955); settings: HepG2 PBREM cis-reporter, Attagene multiplexed transcription; actives raise or lower the signal
In short: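 Endogenous transcription factors in human liver HepG2 cells drive a PBREM cis-element reporter, whose transcript level after 24 h treatment is quantified by RT-PCR with capillary electrophoresis; activity fitted in both directions against DMSO.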

[2] = target: Paired box protein Pax-6 (Homo sapiens) (UniProt P26367); test: ATG_Pax6_CIS: Attagene CIS-FACTORIAL HepG2 Assay for human Paired Box 6 (PAX6) (AID 2282956); settings: HepG2 CIS-FACTORIAL PAX6 reporter transcription, RNA readout; actives raise or lower the signal
Paired box protein Pax-6 (Homo sapiens), sequence (P26367 whole entry, looked up): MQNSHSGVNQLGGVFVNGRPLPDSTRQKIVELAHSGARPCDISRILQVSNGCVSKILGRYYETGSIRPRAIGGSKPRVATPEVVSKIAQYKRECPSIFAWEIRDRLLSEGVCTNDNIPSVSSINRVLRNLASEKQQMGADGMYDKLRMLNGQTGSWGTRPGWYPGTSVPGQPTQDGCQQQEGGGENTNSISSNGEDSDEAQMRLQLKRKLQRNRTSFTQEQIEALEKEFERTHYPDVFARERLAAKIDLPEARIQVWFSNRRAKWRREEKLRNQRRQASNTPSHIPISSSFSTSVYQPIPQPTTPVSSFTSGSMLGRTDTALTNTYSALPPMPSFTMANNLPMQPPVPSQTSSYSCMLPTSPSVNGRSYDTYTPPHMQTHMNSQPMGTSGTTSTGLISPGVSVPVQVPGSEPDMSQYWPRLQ
In short: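 Fluorescent RT-PCR products separated by capillary electrophoresis report PAX6-linked promoter mRNA in HepG2 cells 24 h post-dose. Curves fitted bidirectionally, DMSO as negative control.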

[3] = ATG_PXRE_CIS: Attagene CIS-FACTORIAL HepG2 Assay for human Pregnane X Receptor Element (PXRE) (AID 2282957); settings: HepG2 Attagene CIS-FACTORIAL PXRE reporter, mRNA; actives raise or lower the signal
In short: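 Fluorescent capillary electrophoresis of amplified reporter cDNA gave the signal, collected 24 h after dosing HepG2 cells that held transfected cis-element reporter constructs.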

[4] = ATG_Sox_CIS: Attagene CIS-FACTORIAL HepG2 Assay for human SRY-box transcription factor (SOX) (AID 2282960); settings: HepG2 Attagene cis-factorial SOX reporter, mRNA; actives raise or lower the signal
In short: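 Endogenous factor activity in human liver HepG2 cells carrying transfected cis-regulated reporter units. RNA taken 24 h post-dose, reverse-transcribed, PCR-amplified and sized by capillary electrophoresis. Gain or loss of signal fitted relative to DMSO.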

[5] = target: Transcription factor Sp1 (Homo sapiens) (UniProt P08047); test: ATG_Sp1_CIS: Attagene CIS-FACTORIAL HepG2 Assay for human Specificity Protein 1 (Sp1) (AID 2282961); settings: HepG2 Sp1 cis-reporter transcription, actives raise or lower the signal
Transcription factor Sp1 (Homo sapiens), sequence (P08047 whole entry, looked up): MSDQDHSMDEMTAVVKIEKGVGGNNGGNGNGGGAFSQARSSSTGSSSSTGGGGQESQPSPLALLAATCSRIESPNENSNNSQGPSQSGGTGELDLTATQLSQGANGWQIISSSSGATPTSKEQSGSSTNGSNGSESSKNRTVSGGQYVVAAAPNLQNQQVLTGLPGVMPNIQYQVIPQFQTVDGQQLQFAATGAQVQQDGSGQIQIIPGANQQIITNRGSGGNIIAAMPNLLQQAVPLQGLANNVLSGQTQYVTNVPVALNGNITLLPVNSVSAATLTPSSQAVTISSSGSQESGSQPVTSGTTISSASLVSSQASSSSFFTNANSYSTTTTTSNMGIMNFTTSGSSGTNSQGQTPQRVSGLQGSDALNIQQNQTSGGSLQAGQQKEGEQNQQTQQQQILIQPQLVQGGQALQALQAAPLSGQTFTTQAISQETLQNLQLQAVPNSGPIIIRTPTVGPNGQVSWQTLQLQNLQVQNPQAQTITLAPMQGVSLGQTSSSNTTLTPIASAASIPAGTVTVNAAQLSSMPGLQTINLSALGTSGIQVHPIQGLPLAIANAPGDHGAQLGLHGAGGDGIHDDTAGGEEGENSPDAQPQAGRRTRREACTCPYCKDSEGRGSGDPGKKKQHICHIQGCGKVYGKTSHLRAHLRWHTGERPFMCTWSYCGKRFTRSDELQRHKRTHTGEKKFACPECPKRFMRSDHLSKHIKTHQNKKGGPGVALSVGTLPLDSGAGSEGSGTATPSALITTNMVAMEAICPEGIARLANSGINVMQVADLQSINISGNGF
In short: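 Transient MRTU-transfected HepG2, 24 h compound exposure. Total RNA → oligo(dT) RT → PCR of reporter → 6-FAM primer extension → HpaI digest → CE. Endpoint fitted both directions vs DMSO.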

[6] = ATG_SREBP_CIS: Attagene CIS-FACTORIAL HepG2 Assay for human Sterol Regulatory Element Binding (SREBP) (AID 2282962); settings: HepG2 Attagene cis-factorial SREBP reporter, mRNA; actives raise or lower the signal
In short: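 Endogenous factor activity is measured in HepG2 through multiplexed reporter units under cis-element control. Following a 24 h incubation, reporter transcripts are reverse-transcribed, PCR-amplified and sized by capillary electrophoresis; activity is fitted in both directions relative to DMSO.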

[7] = target: Signal transducer and activator of transcription 3 (Homo sapiens) (UniProt P40763); test: ATG_STAT3_CIS: Attagene CIS-FACTORIAL HepG2 Assay for human Signal Transducer and Activator of Transcription 3 (STAT3) (AID 2282963); settings: HepG2, Attagene cis-factorial STAT3 reporter transcription; actives raise or lower the signal
Signal transducer and activator of transcription 3 (Homo sapiens), sequence (P40763 whole entry, looked up): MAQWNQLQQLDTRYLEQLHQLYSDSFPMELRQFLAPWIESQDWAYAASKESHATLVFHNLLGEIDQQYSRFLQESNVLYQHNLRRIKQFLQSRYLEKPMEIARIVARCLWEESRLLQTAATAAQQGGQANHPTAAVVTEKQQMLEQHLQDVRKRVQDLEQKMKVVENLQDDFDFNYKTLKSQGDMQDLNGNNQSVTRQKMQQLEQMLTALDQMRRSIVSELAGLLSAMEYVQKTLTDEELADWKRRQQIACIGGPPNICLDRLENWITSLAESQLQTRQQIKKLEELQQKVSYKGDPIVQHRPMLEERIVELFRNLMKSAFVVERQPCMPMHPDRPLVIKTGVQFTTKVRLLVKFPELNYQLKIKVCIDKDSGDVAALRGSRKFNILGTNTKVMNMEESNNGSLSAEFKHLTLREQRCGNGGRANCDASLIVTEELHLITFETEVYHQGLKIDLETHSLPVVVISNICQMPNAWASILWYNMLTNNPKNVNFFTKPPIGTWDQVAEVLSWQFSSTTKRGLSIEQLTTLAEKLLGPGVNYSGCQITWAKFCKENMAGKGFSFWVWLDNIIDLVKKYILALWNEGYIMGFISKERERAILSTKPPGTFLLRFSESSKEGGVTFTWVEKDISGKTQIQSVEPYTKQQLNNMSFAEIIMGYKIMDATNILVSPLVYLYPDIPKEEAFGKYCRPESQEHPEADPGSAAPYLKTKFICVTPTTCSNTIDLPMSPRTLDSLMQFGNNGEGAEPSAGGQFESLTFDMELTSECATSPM
In short: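 HepG2, MRTU-transfected, 24 h dosing. RNA → RT → PCR → FAM label → HpaI → CE. Bidirectional fit vs DMSO.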

[8] = ATG_TA_CIS: Attagene CIS-FACTORIAL HepG2 Assay for human TA Basal Promoter (AID 2282964); settings: HepG2 Attagene CIS-factorial TA basal promoter reporter; actives raise or lower the signal
In short: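 Background-control readout: TA basal promoter reporter mRNA, fitted in both directions relative to DMSO. Measured by RT-PCR and capillary electrophoresis 24 hours after treating HepG2 human liver cells transiently carrying multiplexed cis-regulated reporter constructs.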

[9] = ATG_TCF_b_cat_CIS: Attagene CIS-FACTORIAL HepG2 Assay for human T-Cell-Factor with beta-catenin (TCF/b-cat) (AID 2282965); settings: HepG2 TCF/beta-catenin cis-reporter transcription, actives raise or lower the signal
In short: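 Using capillary electrophoresis as the read-out, labelled reporter cDNA fragments from transiently transfected HepG2 were sized and quantified. Exposure lasted 24 hours; activity in either direction was referenced to DMSO.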

[10] = ATG_TAL_CIS: Attagene CIS-FACTORIAL HepG2 Assay for human TAL Basal Promoter (AID 2282966); settings: HepG2 Attagene cis-factorial TAL promoter reporter; actives raise or lower the signal;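 note: background control endpoint measuring basal TAL promoter reporter mRNA not a specific factor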
In short: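 Transiently transfected HepG2 (cis-regulated reporter units), 24 h treatment, mRNA read by fluorescent CE after RT-PCR; bidirectional fit, DMSO baseline.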

[11] = ATG_TGFb_CIS: Attagene CIS-FACTORIAL HepG2 Assay for human Transforming Growth Factor (TGF) (AID 2282967); settings: HepG2 Attagene CIS TGFb reporter, mRNA transcription; actives raise or lower the signal
In short: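 Endogenous TGFB1-linked transcription factor activity read as reporter mRNA via RT-PCR and capillary electrophoresis, 24 h after dosing transiently transfected HepG2 cells. Gain or loss of signal fitted relative to DMSO.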

[12] = ATG_VDRE_CIS: Attagene CIS-FACTORIAL HepG2 Assay for human Vitamin D Receptor Element (VDRE) (AID 2282968); settings: HepG2 VDRE cis-reporter transcription, actives raise or lower the signal
In short: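 Steps: transfect HepG2 with multiple reporter transcription units; dose chemicals 24 h; isolate RNA; RT-PCR; label with 6-FAM primer extension; HpaI digest; capillary electrophoresis. Curves fitted both directions against DMSO.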

[13] = target: Nuclear receptor subfamily 1 group I member 3 (Homo sapiens) (UniProt Q14994); test: ATG_CAR_TRANS: Attagene TRANS-FACTORIAL HepG2 Assay for human Constitutive Androstane Receptor (CAR) (AID 2282969; active = hit-call score of the fitted dose curve at least 0.9, where 1 is the maximum;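 note: activators raise reporter mRNA above DMSO so AC50 marks induction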); settings: HepG2 Attagene TRANS-FACTORIAL CAR reporter
Nuclear receptor subfamily 1 group I member 3 (Homo sapiens), sequence (Q14994 whole entry, looked up, the tested form may be a part): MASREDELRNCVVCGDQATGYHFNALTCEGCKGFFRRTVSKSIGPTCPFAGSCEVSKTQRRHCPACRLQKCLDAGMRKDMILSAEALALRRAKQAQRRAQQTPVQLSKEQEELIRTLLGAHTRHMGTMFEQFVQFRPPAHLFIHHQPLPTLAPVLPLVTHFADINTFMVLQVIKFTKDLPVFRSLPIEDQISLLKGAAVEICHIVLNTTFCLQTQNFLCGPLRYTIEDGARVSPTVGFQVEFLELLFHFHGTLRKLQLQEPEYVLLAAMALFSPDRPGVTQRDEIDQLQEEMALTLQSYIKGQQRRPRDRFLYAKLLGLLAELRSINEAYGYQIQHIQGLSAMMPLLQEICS
In short: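 Steps: transient transfection of HepG2 with multiple GAL4-UAS reporter units; 24 h compound incubation; RNA isolation, RT-PCR, 6-FAM primer extension, HpaI digest; capillary electrophoresis. Gain-of-signal relative to DMSO negative control.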

[14] = target: Estrogen receptor (Homo sapiens) (UniProt P03372); test: ATG_ERa_TRANS: Attagene TRANS-FACTORIAL HepG2 Assay for human Estrogen Receptor alpha (ERa) (AID 2282970; active = hit-call score of the fitted dose curve at least 0.9, where 1 is the maximum); settings: HepG2 Attagene TRANS ERa GAL4 reporter, mRNA
Estrogen receptor (Homo sapiens), sequence (P03372 whole entry, looked up, the tested form may be a part): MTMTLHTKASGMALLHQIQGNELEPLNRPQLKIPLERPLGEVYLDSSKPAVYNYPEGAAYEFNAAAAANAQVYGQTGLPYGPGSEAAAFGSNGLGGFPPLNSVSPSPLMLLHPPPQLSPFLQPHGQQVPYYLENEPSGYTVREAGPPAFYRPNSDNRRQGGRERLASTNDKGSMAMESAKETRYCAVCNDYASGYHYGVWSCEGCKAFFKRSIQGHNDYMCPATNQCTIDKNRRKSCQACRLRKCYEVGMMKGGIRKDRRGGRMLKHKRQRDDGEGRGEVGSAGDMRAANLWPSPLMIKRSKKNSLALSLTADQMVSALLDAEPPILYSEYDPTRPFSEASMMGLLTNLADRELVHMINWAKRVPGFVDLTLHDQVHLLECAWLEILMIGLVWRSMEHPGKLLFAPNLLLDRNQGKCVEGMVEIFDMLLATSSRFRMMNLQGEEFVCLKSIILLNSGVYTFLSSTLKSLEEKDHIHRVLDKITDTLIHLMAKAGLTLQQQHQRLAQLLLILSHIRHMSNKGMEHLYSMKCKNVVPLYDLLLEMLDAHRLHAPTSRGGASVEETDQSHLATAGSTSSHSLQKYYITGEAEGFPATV
In short: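 One of 30 multiplexed endpoints from a HepG2 TRANS system, this one reports ERa-Gal4-driven reporter mRNA. Transcripts were quantified 24 hours post-dosing by fluorescent RT-PCR and capillary electrophoresis, with activity scored as induction over DMSO.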

[15] = target: X-box-binding protein 1 (Homo sapiens) (UniProt P17861); test: ATG_Xbp1_CIS: Attagene CIS-FACTORIAL HepG2 Assay for human X-box Binding Protein 1 (XBP1) (AID 2282972); settings: HepG2 XBP1 cis-element reporter, Attagene multiplex; actives raise or lower the signal
X-box-binding protein 1 (Homo sapiens), sequence (P17861 whole entry, looked up): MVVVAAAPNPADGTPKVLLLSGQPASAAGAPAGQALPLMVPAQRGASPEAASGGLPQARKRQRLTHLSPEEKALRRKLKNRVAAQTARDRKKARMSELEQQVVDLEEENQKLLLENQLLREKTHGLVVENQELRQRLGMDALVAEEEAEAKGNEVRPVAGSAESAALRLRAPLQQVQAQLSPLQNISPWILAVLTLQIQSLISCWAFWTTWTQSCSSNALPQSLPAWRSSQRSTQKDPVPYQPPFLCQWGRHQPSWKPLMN
In short: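 Multiplexed cis-reporter readout in transfected HepG2 liver cells. Exposure lasted 24 hours. Activity in either direction was fitted against DMSO as negative control and baseline.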

[16] = ATG_M_19_TRANS: Attagene TRANS-FACTORIAL HepG2 Assay for M19 Transcription Factor (Internal Marker) (AID 2282974; active = hit-call score of the fitted dose curve at least 0.9, where 1 is the maximum); settings: HepG2 Attagene TRANS-FACTORIAL M19 internal marker reporter
In short: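 Fluorescence of 6-FAM-labelled reporter cDNA fragments, separated by capillary electrophoresis, served as the readout. These derived from HepG2 cells carrying transfected GAL4-UAS reporter units after 24 h dosing, with DMSO as negative control.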

[17] = ATG_RORE_CIS: Attagene CIS-FACTORIAL HepG2 Assay for human RAR-related Orphan Receptor Element (RORE) (AID 2282959); settings: HepG2 Attagene cis-factorial RORE reporter, mRNA; actives raise or lower the signal
In short: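 Transient MRTU transfection of human HepG2 liver cells (FuGene 6); 24 h compound exposure; TriZol RNA, oligo(dT) RT, PCR, FAM labeling, HpaI cut, CE fragment analysis. DMSO = negative control/baseline.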

[18] = ATG_GAL4_TRANS: Attagene TRANS-FACTORIAL HepG2 Assay for GAL4 (Internal Marker) (AID 2282976; active = hit-call score of the fitted dose curve at least 0.9, where 1 is the maximum); settings: HepG2 Attagene TRANS GAL4 internal marker reporter
In short: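 HepG2 cells transiently transfected with multiplexed GAL4-UAS reporter constructs were dosed for 24 h. Reporter mRNA was measured by RT-PCR, 6-FAM primer extension, HpaI digestion and capillary electrophoresis, and gain of signal was fitted relative to DMSO.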

[19] = target: Steroid hormone receptor ERR1 (Homo sapiens) (UniProt P11474); test: ATG_ERRa_TRANS: Attagene TRANS-FACTORIAL HepG2 Assay for human Estrogen-Related Receptor alpha (ERRa) (AID 2282971; active = hit-call score of the fitted dose curve at least 0.9, where 1 is the maximum); settings: HepG2 Attagene TRANS reporter, ERRa transactivation
Steroid hormone receptor ERR1 (Homo sapiens), sequence (P11474 whole entry, looked up, the tested form may be a part): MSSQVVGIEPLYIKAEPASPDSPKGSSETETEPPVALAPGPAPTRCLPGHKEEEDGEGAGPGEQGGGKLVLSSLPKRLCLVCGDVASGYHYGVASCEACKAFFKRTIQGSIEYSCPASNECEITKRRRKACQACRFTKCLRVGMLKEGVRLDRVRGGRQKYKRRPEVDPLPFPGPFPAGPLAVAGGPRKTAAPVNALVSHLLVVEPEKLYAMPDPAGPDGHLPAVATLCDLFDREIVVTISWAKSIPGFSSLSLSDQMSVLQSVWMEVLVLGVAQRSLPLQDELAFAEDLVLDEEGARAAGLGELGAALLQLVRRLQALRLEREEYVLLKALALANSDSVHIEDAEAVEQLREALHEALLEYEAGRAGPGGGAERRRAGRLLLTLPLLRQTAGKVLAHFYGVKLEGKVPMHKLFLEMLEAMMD
In short: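 HepG2 cells transiently transfected with multiplexed GAL4-UAS reporter units reading chimeric ERRa-Gal4 activity; 24 h compound exposure. Reporter mRNA measured by RT-PCR, 6-FAM labelling, HpaI digest and capillary electrophoresis; gain of signal fitted versus DMSO baseline.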

Measured: AC50

COc1ccc(N)c(C)c1
active: [1] 181 µM | [3] 27.3 µM | [9] 169 µM | [12] 100 µM | [14] 56.5 µM
not listed: [17] | [18] | [19]
inactive: all other assays above

CCCCCCCCCCO[C@@H]1O[C@H](CO)[C@@H](O)[C@H](O)[C@H]1O
not listed: [8] | [12] | [13] | [14] | [19]
inactive: all other assays above

CC(=O)C1=C(C)[C@@H]2C[C@@]3(C1)[C@H](C)CC[C@H]3C2(C)C
inactive: [2] | [17] | [4] | [10] | [11] | [15] | [16]
active: [1] 161 µM | [3] 1.91 µM | [5] 50.5 µM | [6] 71.8 µM | [7] 150 µM | [9] 77.7 µM | [14] 2.65 µM

C=C1CC/C=C(\C)CC[C@@H]2[C@@H]1CC2(C)C
active: [3] 26.6 µM | [14] 14.3 µM
not listed: [7] | [16]
inactive: all other assays above

CC(=O)CCC=C(C)CCC=C(C)C
active: [3] 6.98 µM | [12] 7.02 µM
not listed: [10] | [16] | [18] | [19]
inactive: all other assays above

CCCCCC(=O)O[C@]1(C(C)=O)CC[C@H]2[C@@H]3CCC4=CC(=O)CC[C@]4(C)[C@H]3CC[C@@]21C
active: [2] 22.8 µM | [3] 0.239 µM | [4] 59.6 µM | [6] 33.2 µM | [7] 33.2 µM | [10] 13.4 µM | [12] 61.2 µM
inactive: [1] | [17] | [5] | [11] | [15] | [16] | [18]

CCCCCCCCOC(=O)c1ccc(O)cc1
active: [3] 13.4 µM | [14] 5.53 µM
not listed: [9] | [12] | [15] | [17] | [19]
inactive: all other assays above

O=S(=O)(O)c1cc(S(=O)(=O)O)c2c(N=Nc3ccccc3)c(O)ccc2c1
not listed: [10] | [12] | [14] | [16] | [17] | [19]
inactive: all other assays above

C=C(C)C(=O)OCCC(C)OC(=O)C(=C)C (stereo not drawn)
active: [3] 56.2 µM
not listed: [13] | [17] | [18]
inactive: all other assays above

CN(C)C
not listed: [17] | [19]
inactive: all other assays above

CCOC(=O)CCCCCCCCC(=O)OCC
not listed: [9] | [11] | [13] | [16] | [19]
inactive: all other assays above

CC12CCC(C1)C(C)(C)C2O (stereo not drawn)
not listed: [9] | [16] | [19]
inactive: all other assays above

[Cl][Dy]([Cl])[Cl]
not listed: [9] | [13] | [17] | [19]
inactive: all other assays above

CCCCC1CCCCC(=O)O1 (stereo not drawn)
not listed: [10] | [15] | [17] | [18] | [19]
inactive: all other assays above

CN(C)c1ccc(C=O)cc1
not listed: [9] | [11] | [13] | [16]
inactive: all other assays above

C=C(C)C(N)=O
not listed: [8] | [9] | [13] | [14] | [16] | [19]
inactive: all other assays above

COC(=O)c1ccc(C(=O)OC)cc1
not listed: [9] | [11] | [13] | [14] | [19]
inactive: all other assays above

CN1CCc2cccc3c2[C@H]1Cc1ccc(O)c(O)c1-3
inactive: [1] | [2] | [4] | [5] | [7] | [11] | [12] | [14] | [15]
active: [3] 1.26 µM | [6] 13.3 µM | [10] 8.44 µM
